MITF act – increases MITF-driven TRPM1 promoter luciferase signal; SK-MEL-5 TRPM1-promoter luciferase, 24 h; % of positive control, neutral wells = 0; activation, % at 12.5 µM; actives 0.75% (n = 300,000);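 active means mean activation of at least 80% with every replicate also reaching 80%; inconclusive means mean reaches 80% but some replicate falls short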;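 further: 0% = neutral control wells and 100% = parthenolide positive control wells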
esBAF inh – SWI/SNF esBAF complex inhibition. mouse ES cells, Bmi1-luciferase knock-in reporter, 24 h; 100% = twice the neutral-well signal. reporter increase, % at 12.5 µM. actives 2% (n = 350,000); in the data active means activation above about 40%; inconclusive means no clear call, values can overlap the other calls;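 further: 0% = median of the plate's neutral control wells and 100% = double that signal; a rise in the Bmi1 reporter signal indicates esBAF inhibition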
PAX8 inh HTS – PAX8 transcriptional activity inhibition. RMG-I TPO-luciferase reporter, SteadyGlo, 24 h. inhibition, % at 12.6 µM. actives 1.2% (n = 360,000). AID 652154;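 active means mean replicate inhibition at least 60% with every replicate also reaching 60%; inconclusive means only one of the two criteria is met; inactive means mean below 60% and not all replicates reaching 60%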;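 further: luciferase light reporting Pax8 driven TPO promoter activity; plate controls were median of neutral control wells for no effect and mitoxantrone controls for full effect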
EWS-Fli block – EWS/Fli transcriptional activity inhibition; actives 0.67% (n = 350,000); A673 NR0B1-luciferase reporter, viability-normalised; inhibition, % at 12.6 µM;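 active means mean inhibition of at least 50% after viability correction, with every replicate also passing that limit; inconclusive means mean reaches 50% but only one of two replicates passes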;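 further: firefly luciferase signal divided by Alamar Blue viability fluorescence both relative to DMSO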
Wnt bcat act – Wnt/beta-catenin pathway activation; Wnt/beta-catenin reporter cell assay, activator, plate reader; activation, % at 9.35 µM; actives 1.2% (n = 300,000); in the data active means activation above about 30%, passing the limit was not always enough; inconclusive means no clear call, values can overlap the other calls;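 further: 0% = neutral control wells and 100% = positive control wells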
TRPM1 prom inh – inhibitors of MITF-driven TRPM1 promoter in melanoma cells. SK-MEL-5 TRPM1 promoter luciferase, 24 h. inhibition, % at 12.5 µM. actives 0.83% (n = 330,000);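 active means mean inhibition across replicates of 60% or more, whatever share of single replicates reaches that level; inconclusive means some that reach 60%, reason not given; inactive means mean inhibition across replicates below 60%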
Numbers without * were called inactive. The list is not random: actives were taken first. Their share in the collection is about 4%.

How did CO[C@H]1CN(C)C(=O)c2ccc(NC(=O)Nc3ccc4c(c3)OCO4)cc2OC[C@@H](C)NC[C@@H]1C do in these assays?
esBAF inh: 56.4*; PAX8 inh HTS: -58.6; EWS-Fli block: -37.7

How did O=C(CN1CCOCC1)N1CCCCN2[C@H](CO)[C@H](c3ccc(C#Cc4ccccc4F)cc3)[C@@H]2C1 do in these assays?
esBAF inh: -2.6; PAX8 inh HTS: -11.7; EWS-Fli block: -7.9

Results for O=C(Nc1ccc2c(c1)[C@@H]1C[C@H](CC(=O)N3CCOCC3)O[C@@H](CO)[C@@H]1O2)NC1CCCCC1 ?
esBAF inh: -4.2; PAX8 inh HTS: -8.7; EWS-Fli block: 4.1

How did O=S(=O)(N[C@H]1CC[C@@H](CCn2cc(C3CC3)nn2)O[C@@H]1CO)c1ccc(F)cc1 do in these assays?
esBAF inh: -2.8; PAX8 inh HTS: 11.9; EWS-Fli block: -8.4

Results for CN1C(=O)c2cc(NC(=O)Cc3cccs3)ccc2OC[C@H]2O[C@H](CC(=O)NCc3ccc(-c4ccccc4)cc3)CC[C@H]21 ?
esBAF inh: 6.1; PAX8 inh HTS: 1.7; EWS-Fli block: -5.0

Results for CCCN1[C@@H]2c3ccc(-c4ccc(C(=O)N(C)C)cc4)c(=O)n3C[C@@H]2[C@@H](CO)[C@@H]1C(=O)NCCOC ?
esBAF inh: -1.7; EWS-Fli block: -2.1

Results for Cc1ccc(NC(=O)c2ccncc2)cc1S(=O)(=O)N(C)C ?
MITF act: -2.2; PAX8 inh HTS: -11.1; EWS-Fli block: 7.5; Wnt bcat act: -2.4; TRPM1 prom inh: 1.6

What do the screens show for `CN1C(=O)c2cc(NS(=O)(=O)c3ccc(Cl)cc3)ccc2OC[C@H]2O[C@@H](CC(=O)N3CCc4ccccc4C3)CC[C@@H]21`?
esBAF inh: 6.1; PAX8 inh HTS: 74.3*; EWS-Fli block: 19.1

What do the screens show for `COc1ccc(F)cc1-c1cc(C(=O)NC2CCCCC2)[nH]n1`?
esBAF inh: 49.3*; PAX8 inh HTS: -19.4; EWS-Fli block: -19.8; Wnt bcat act: 2.4

Results for COCCNC(=O)c1cc(-c2ccc(Cl)c(Cl)c2)on1 ?
MITF act: 44.6; esBAF inh: 52.2*; PAX8 inh HTS: -19.0; EWS-Fli block: -85.5; Wnt bcat act: 8.2; TRPM1 prom inh: -43.0

What do the screens show for `CCNc1oc(COc2ccccc2F)nc1C#N`?
MITF act: 13.1; esBAF inh: 52.1*; TRPM1 prom inh: -14.4

How did C[C@H]1CN([C@@H](C)CO)C(=O)c2cccc(NC(=O)C3CCCCC3)c2O[C@H]1CN(C)Cc1ccncc1 do in these assays?
esBAF inh: 1.4; PAX8 inh HTS: -2.2; EWS-Fli block: 1.6

What do the screens show for `CC(=O)c1ccc(NC(=O)c2cccc(S(=O)(=O)N3CCN(C)CC3)c2)cc1`?
MITF act: 73.6; esBAF inh: 57.7*; PAX8 inh HTS: -73.0; EWS-Fli block: -83.9; Wnt bcat act: 5.9; TRPM1 prom inh: -64.1

What do the screens show for `O=C(Nc1ccc2c(c1)CCC2)c1ccc(Br)o1`?
MITF act: 31.7; esBAF inh: 47.4*; PAX8 inh HTS: -221.3; Wnt bcat act: 41.9*; TRPM1 prom inh: -36.3

How did Cc1ccc(NC(=S)N(CCCN2CCOCC2)Cc2ccccn2)cc1 do in these assays?
MITF act: -2.0; PAX8 inh HTS: 110.4*; EWS-Fli block: 2.9; Wnt bcat act: -2.7; TRPM1 prom inh: -2.0

Results for O=C(Cn1nnc2ccccc21)c1ccc([N+](=O)[O-])cc1 ?
MITF act: 7.8; PAX8 inh HTS: -28.3; EWS-Fli block: -8.4; Wnt bcat act: 2.4; TRPM1 prom inh: -8.9

Results for COCC(=O)Nc1ccc2c(c1)[C@@H]1C[C@H](CC(=O)N3CCN(C)CC3)O[C@@H](CO)[C@@H]1O2 ?
esBAF inh: 2.5; PAX8 inh HTS: 6.4; EWS-Fli block: 4.0

How did C[C@H]1CCCCO[C@@H](CN(C)C(=O)Nc2ccc(C(F)(F)F)cc2)[C@@H](C)CN([C@@H](C)CO)C(=O)c2cc(NS(=O)(=O)c3cccs3)ccc2O1 do in these assays?
esBAF inh: 9.0; PAX8 inh HTS: 61.7*; EWS-Fli block: 14.0

Assay outcomes (PubChem BioAssay)
